Source: PubChem
Sampled rows, rich in hits. Any-hit rate of the full collection: about 7.5%.
VP16 counter = counter-screen for ROR gamma inhibitors: Gal4-VP16 reporter. AID 2546. hit rate 3.5% among 310,000. Drosophila S2 Gal4-VP16 UAS-luciferase, luminescence, 20 h. Potency, µM (highest dose often 53.6 µM), for the others: top-dose activity, negative = inhibition, actives largely listed as inhibitors;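 note: Gal4-VP16 expression switched on by copper sulfate through the metallothionein promoter; potency is the fitted concentration of half-maximal effect; nearly all actives have a fitted effect of over 50% in size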
ELG1 repair inh = inhibitors of ELG1-dependent DNA repair in HEK293T cells | HEK293T ELG1-luciferase reporter, luminescence, 16 h; DNA damage induced by 5-fluorouridine | Potency, µM (series often up to 46.1 µM), for the others: at the top dose activity change, negative = inhibition, usual class: inhibitors | hit rate 2.3% among 330,000 | AID 504467; note: potency is the fitted concentration of half-maximal effect; nearly all actives have a fitted effect of over 55% in size
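Step one: seed 2,000 cells per well. Step two: pin-transfer compound or DMSO alongside 5-fluorouridine. Step three: incubate 16 hr, 37 °C, 5% CO2. Step four: add ONE-Glo, wait 30 min, read luminescence.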
RORgamma inh = ROR gamma (mouse) transcription inhibition | AID 2551 | Drosophila S2 Gal4-RORgamma UAS-luciferase reporter, 20 h | Potency, µM (doses to about 53.6 µM), inactives show top-dose activity change, negative = inhibition, actives largely listed as inhibitors | hit rate 5.4% among 310,000; note: potency is the fitted concentration of half-maximal effect; nearly all actives have a fitted effect of over 60% in size
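Schneider cells (Drosophila), stable Gal4 DBD–ROR gamma + UAS-luc; 1 hr cmpd preincubation; Cu2+ induction 700 uM final; 20 hr ambient; luminescence.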
B2AR arrestin = agonists driving beta-arrestin recruitment to human beta2-adrenergic receptor | P07550 | beta-arrestin recruitment to beta2AR, cell-based reporter | Potency, µM (doses to about 46.1 µM), without a hit: top-dose activation, hits mostly activators | hit rate 0.02% among 330,000 | AID 492947;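 note: potency is the fitted concentration of half-maximal effect; 0% = DMSO controls and full agonism = EC100 isoproterenol or metaproterenol; nearly all actives have a fitted effect of over 65% in size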
TSHR antagonist = human thyrotropin receptor antagonism; TSHR-expressing cells, TSH-stimulated cAMP HTRF, 2 h; hits give low values; P16473; hit rate 0.2% among 330,000; activity change, negative = inhibition, % at 11.5 µM;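 active = activity change below a set negative limit, meaning inhibition stronger than a set level, cut at about -70% in these data; inconclusive = activity change between two set negative limits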
Target sequence (P16473 whole entry, looked up): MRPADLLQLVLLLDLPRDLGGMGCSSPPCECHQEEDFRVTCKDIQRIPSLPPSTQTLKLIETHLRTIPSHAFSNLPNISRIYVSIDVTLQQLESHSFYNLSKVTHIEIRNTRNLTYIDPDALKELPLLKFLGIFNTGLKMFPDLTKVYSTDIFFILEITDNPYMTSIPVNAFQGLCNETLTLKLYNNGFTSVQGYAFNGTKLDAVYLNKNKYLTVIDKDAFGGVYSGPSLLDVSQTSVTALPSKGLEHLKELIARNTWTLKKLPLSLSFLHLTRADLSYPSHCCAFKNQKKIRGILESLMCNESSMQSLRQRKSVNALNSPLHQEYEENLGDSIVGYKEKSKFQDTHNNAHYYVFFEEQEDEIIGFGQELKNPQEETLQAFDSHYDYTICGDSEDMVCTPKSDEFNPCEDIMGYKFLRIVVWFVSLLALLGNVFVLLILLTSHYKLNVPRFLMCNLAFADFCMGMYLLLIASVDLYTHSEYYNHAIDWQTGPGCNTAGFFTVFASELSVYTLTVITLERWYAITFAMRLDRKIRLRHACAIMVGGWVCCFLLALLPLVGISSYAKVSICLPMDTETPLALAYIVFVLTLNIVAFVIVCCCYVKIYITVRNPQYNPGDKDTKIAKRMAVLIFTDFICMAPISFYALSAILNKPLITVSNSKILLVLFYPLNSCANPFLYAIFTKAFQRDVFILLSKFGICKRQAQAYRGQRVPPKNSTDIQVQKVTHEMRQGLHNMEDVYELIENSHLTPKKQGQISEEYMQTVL
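Antagonism was scored as loss of TSH-driven cAMP in TSHR cells, stimulated with 4nM TSH (EC80) for 2 hours at 37 deg C and detected by homogeneous HTRF competition immunoassay.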
ELG1 FLuc counter = luciferase inhibition in cell-free luciferin readout for ELG1 hits. cell-free firefly luciferase luminescence counter-screen, ViewLux. AID 624247. shares compounds with ELG1 repair inh. Potency, µM (top dose mostly 46.1 µM), for the others: at the highest dose activity change, negative = inhibition, hits mostly inhibitors. hit rate 3% among 350; note: potency is the fitted concentration of half-maximal effect
ELG1-Luc inh = inhibits ELG1-dependent DNA repair in HEK293T cells, confirmed. hit rate 68% among 670. shares compounds with ELG1 repair inh. HEK293T ELG1-luciferase levels, luminescence; cells co-treated with 5-fluorouridine. Potency, µM (titrated, usually from 46.1 µM), for inactives: at the highest dose activity change, negative = inhibition, hits mostly inhibitors; note: potency is the fitted concentration of half-maximal effect; nearly all actives have a fitted effect of over 55% in size
ELG1 MMS Luc = inhibits ELG1-dependent repair under MMS stimulation in HEK293T cells; HEK293T luciferase-tagged ELG1 level, MMS stimulated; shares compounds with ELG1 repair inh; Potency, µM (top dose mostly 46.1 µM), inactives show at the highest dose activity change, negative = inhibition, actives largely listed as inhibitors; hit rate 53% among 670; note: potency is the fitted concentration of half-maximal effect; nearly all actives have a fitted effect of over 60% in size
ELG1 5FU viab = confirmation of ELG1 repair inhibitors: viability with 5FU; shares compounds with ELG1 repair inh; cell viability with 5-FU, ELG1-dependent repair; Potency, µM (titrated, usually from 46.1 µM), for inactives: at the highest dose activity change, negative = viability loss, usual class: cytotoxic; 670 tested, under 10 active; AID 624250;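 note: ELG1-luc HEK293T cells cotreated with 5-fluorouridine at 10 µM final; potency is the fitted concentration of half-maximal effect; viability measured 16 h after compound addition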
ELG1 MMS viab = confirmation of ELG1 repair inhibitors: viability with MMS; shares compounds with ELG1 repair inh; Cell viability with MMS, ELG1-dependent DNA repair; Potency, µM (highest dose often 46.1 µM), without a hit: top-dose activity change, negative = viability loss, actives largely listed as cytotoxic; hit rate 33% among 670;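 note: ELG1-luc HEK293T cells co-treated with 10 µM MMS; potency is the fitted concentration of half-maximal effect; viability read 16 h after compound addition; nearly all actives have a fitted effect of over 60% in size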
Cell viab unstim = unstimulated viability counter-screen for ELG1 repair hits. shares compounds with ELG1 repair inh. cell viability counter-screen, unstimulated, luminescence. Potency, µM (highest dose often 45.9 µM), inactives show at the highest dose activity change, negative = loss of viability, hits mostly cytotoxic. hit rate 8% among 900. AID 624252;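 note: potency is the fitted concentration of half-maximal effect; compound exposure lasted 16 hours before reading; nearly all actives have a fitted effect of over 55% in size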
FLuc biochem = inhibits purified firefly luciferase, counter-screen for ELG1 hits | shares compounds with ELG1 repair inh | purified firefly luciferase, luminescence counter-screen | Potency, µM (doses to about 57.5 µM), inactives show at the highest dose activity, negative = inhibition, most hits filed as inhibitors | hit rate 10% among 350 | AID 624253; note: potency is the fitted concentration of half-maximal effect
* hit, by the source's call; ? = inconclusive; . = no result given; [ ] = another dose, or the depositor's remark. Unless noted, calls come from the whole dose curve; as a rule, active = well fitted curve in the direction sought with a large enough effect; inconclusive = small, poorly fitted or top-dose-only effect, or another doubt; inactive = no such curve, though single readings can be large; an effect the other way counts as inactive or inconclusive. Unless noted, % is set by controls: 0 for no effect and ±100 for the full control effect.

SMILES | VP16 counter | ELG1 repair inh | RORgamma inh | B2AR arrestin | TSHR antagonist | ELG1-Luc inh | ELG1 MMS Luc | ELG1 5FU viab | ELG1 MMS viab | Cell viab unstim | others
FC(F)(F)c1ccccc1-c1cncnc1NCCN1CCOCC1 | -2% | . | -23% | . | . | . | . | . | . | .
CCOC(=O)c1c(-c2ccc(C)o2)csc1NC(=O)CN1CCCCC1 | 2% | -10% | -6% | 0% | -18 | . | . | . | . | .
Cc1ccc(S(=O)(=O)/N=C(\N)Nc2nc(C)c3ccccc3n2)cc1 | -15% | -4% | 23% | 0% | 8 | . | . | . | . | .
Cc1ccc(S(=O)(=O)N2CCCCC2CCNC(=O)C(=O)Nc2ccccc2F)cc1 (stereo not given) | . | -24% | . | 0% | 7 | . | . | . | . | .
CCN(CC)[C@@H](C)CN1c2ccccc2Sc2ccccc21 | -2%[17 µM] | . | 0%[2.98 µM] | . | . | . | . | . | . | .
CCCCCCN(C(=O)CCCCCN1C(=O)NC(C2CCCCC2)C(C(=O)OCc2ccccc2)=C1C)C(C(=O)NCCCC)c1ccc(OCC(=O)OC)c(C(=O)OC)c1 (stereo not given) | -18% | . | -3% | . | . | . | . | . | . | .
Cc1ccc(Nc2nc(-c3ccncc3)nc3ccccc23)cc1 | -1% | 2.6µM* | -24% | 0% | 9 | 4µM* | 18% | -2% | -14% | -18% | ELG1 FLuc counter=42%;FLuc biochem=-10%
O=c1c2ccccc2nc(COc2ccccc2)n1/N=C/c1c[nH]c2ccccc12 | -2% | 2.3µM* | ? | 0% | 14 | 6.3µM* | -18% | ? | 4% | ?
CN(C)c1cccc(NC(=O)c2ccco2)c1 | -1% | ? | 11% | -1% | -2 | . | . | . | . | .
COc1ccc(-c2nc3c(c4c2CC(C)OC4)CN(CCC(C)C)CC3)cc1 (stereo not given) | 1%[10 µM] | . | 4%[10 µM] | . | . | . | . | . | . | .
COc1ccc(NC(=O)c2sc3nc(N4CCOCC4)c4c(c3c2N)CC(C)(C)OC4)cc1 | 3% | 0.41µM* | -19% | 0% | 4 | 0.35µM* | 15% | ? | -7% | -1% | ELG1 FLuc counter=4%;FLuc biochem=-9%
c1ccc(CC2CCN(c3ncnc4sccc34)CC2)cc1 | 4µM* | 1.6µM* | 10µM* | 0% | -15 | 23% | 1.6µM* | -10% | 2µM* | ? | ELG1 FLuc counter=31%;FLuc biochem=?
Nc1ccc2nc(SCC(=O)N3CCN(c4ccccc4)CC3)sc2c1 | 4% | 2.6µM* | 28% | 0% | -4 | ? | 7.9µM* | -3% | 7.1µM* | ?
O=c1oc2ccccc2c2c1C1O[C@](c3ccsc3)(Cc3c1ccc1ccccc31)O2 | 0%[10 µM] | . | ? | 0%[9.22 µM] | . | . | . | . | . | .
O=C(CCN1C(=O)/C(=C/c2ccccc2)SC1=S)Nc1ccccn1 | -9% | 18% | -33% | 0% | 9 | . | . | . | . | .
CCN(C(C)=O)c1cccc2ccccc12 | 0% | 14% | 8% | 0% | -9 | . | . | . | . | .
CCCCNC(=O)CCc1c(C)nc2nc(-c3cc(OC)cc(OC)c3)nn2c1C | -8% | 2.3µM* | -19% | 0% | -2 | ? | 1% | ? | ? | 8%
COc1cc(CC2COC(=O)C2(O)Cc2ccc(O)c(OC)c2)ccc1O (stereo not given) | 7.1µM* | 1.5µM* | ? | 1% | -14 | ? | 3.5µM* | -2% | 2.8µM* | ?
CN(C)S(=O)(=O)Oc1ccc(C(=O)Nc2ccc([N+](=O)[O-])cc2)cc1 | -4% | 2.9µM* | 22% | 0% | -15 | 0.71µM* | 3.1µM* | ? | ? | 3%
COC(=O)C1C(O)CC[C@@H]2CN3CCc4c([nH]c5ccccc45)C3C[C@@H]12 (stereo not given in full) | 3% | . | 4% | . | . | . | . | . | . | .
CCOC(=O)C1=C(C)N(CCO)C(=O)NC1c1ccccc1 (stereo not given) | -1% | 0% | 2% | 0% | 24 | . | . | . | . | .
O=C(Nc1cc(Cl)ccc1Cl)c1ccc(OC(=O)c2ccco2)cc1 | -3% | 25% | 2% | 0% | -16 | . | . | . | . | 4% | ELG1 FLuc counter=41%;FLuc biochem=5%
NS(=O)(=O)c1ccc(CCn2c(=S)[nH]c3ccccc3c2=O)cc1 | 2% | -5% | ? | 0% | 4 | . | . | . | . | .
COCCN1CSC(=S)N(Cc2ccco2)C1 | -15% | -20% | ? | 0% | -3 | . | . | . | . | .
COc1cccc(/C=C2\SC(=O)NC2=O)c1OCc1ccc(C(=O)O)cc1 | -19%[10 µM] | -7% | 16% | 0% | 21 | . | . | . | . | .
SMILES | VP16 counter | ELG1 repair inh | RORgamma inh | B2AR arrestin | TSHR antagonist | ELG1-Luc inh | ELG1 MMS Luc | ELG1 5FU viab | ELG1 MMS viab | Cell viab unstim | others
CC1CN(S(=O)(=O)c2ccc(C(=O)NCCCn3ccnc3)cc2)CC(C)O1 (stereo not given) | -5%[10 µM] | 0.73µM* | 19% | 0% | 27 | 5% | 0.028µM* | -3% | 0.032µM* | ? | ELG1 FLuc counter=?;FLuc biochem=-7%
CC1CN(C(=O)COC(=O)/C=C/c2cccc([N+](=O)[O-])c2)CC(C)O1 (stereo not given) | . | 1.5µM* | . | 0% | . | -17% | ? | -5% | ? | ?
CCn1nc(C(=O)Nc2nc(-c3ccccn3)cs2)c2ccccc2c1=O | . | 4.1µM* | . | 0% | -26 | 4.4µM* | 7.9µM* | -3% | 13µM* | ?
Cc1ccsc1CN(C)C(=O)CN1C(=O)NC(c2ccccc2)(c2ccccc2)C1=O | . | -10% | . | 0% | 0 | . | . | . | . | .
COc1cccc(N2C(=O)C(c3ccccc3)=C(c3nc4ccccc4s3)C2NC(C)=O)c1 (stereo not given) | 7% | 2.3µM* | -5% | 0% | 1 | 3.2µM* | 3% | ? | -2% | -3% | ELG1 FLuc counter=3%;FLuc biochem=-16%
COc1ccc(-c2cc(-c3ccc(C)cc3)nc(SCc3nnc(-c4ccccc4)o3)c2C#N)cc1OC | 3% | 2.9µM* | -15% | -1% | 20 | 3.2µM* | -12% | ? | 13% | -3% | ELG1 FLuc counter=-1%;FLuc biochem=0%
CC(=O)c1ccccc1NC(=O)COC(=O)C1=NN(c2ccccc2)C(=O)CC1 | . | 15% | . | -1% | -5 | . | . | . | . | .
O=C(CC1CC2CCC1C2)NCCc1ccc(Cl)cc1 (stereo not given) | ? | 4% | 37% | 0% | -15 | . | . | . | . | .
